Measurements published in PubChem BioAssay AID686978 (National Center for Advancing Translational Sciences (NCATS), 2013).
The whole screen tested about 420,000 compounds, of which about 64,000 (15%) were called active. Another 27% or so got no clear call; they are omitted. Calls come from the whole dose curve; as a rule, active = well fitted inhibition curve with a large enough effect; inconclusive = small, poorly fitted or top-dose-only effect; inactive = flat fitted curve, though single readings scatter. A selection follows. A call without a number means that no potency is given here.

Assay: qHTS for Inhibitors of human tyrosyl-DNA phosphodiesterase 1 (TDP1): qHTS in cells in absence of CPT; note: nearly all actives have a fitted effect of over 55% in size
Conditions: DT40 Tdp1-/- hTDP1 cells, no CPT, ATP luminescence, 48 h; activity change, negative = growth inhibition: at 46.2 µM (top of the series)
In short: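 Chicken DT40 Tdp1-/- cells stably complemented with human TDP1 were seeded at 400 cells/well with DMSO in place of 20 nM camptothecin. After compound pinning, cells grew at least 48 hr at 37 °C; viability read by CellTiter-Glo luminescence.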
Potency is the fitted concentration of half-maximal effect.

Compound | Potency
O=S(=O)(/C=C/c1ccccc1)N1CCNCC1 | inactive
C=CCN1C(=O)C(Cc2ccc(OCC)cc2)SC1=Nc1ccc(C(=O)O)cc1 (centres undefined) | inactive
Cc1ccc(NC(=O)CN(C)C(=O)Cn2nnc(-c3ccccc3)n2)cc1 | inactive
O=C(CSc1nccn1Cc1ccc(Cl)cc1)NCc1ccccc1 | 29.1 µM (active)
O=C(NCc1ccc(F)cc1)c1cc(C2CCCCN2C(=O)C2CCCCC2)on1 (centres undefined) | 23.1 µM (active)
O=C(COC(=O)/C=C/c1cccc(Cl)c1)NCc1cccs1 | inactive
CCn1nc(C)c(CNC(=O)C2CCC(=O)N(Cc3cccc(F)c3)C2)c1C (centres undefined) | inactive
CCC(CC)C(=O)Nc1cc(C(=O)OC)cc(C(=O)OC)c1 | inactive
COc1ccc(C)cc1S(=O)(=O)N1CCN(S(=O)(=O)c2cc(C(=O)O)ccc2C)CC1 | inactive
CCS(=O)(=O)N1CCCC(C(=O)NCc2ccc(C)cc2)C1 (centres undefined) | inactive
CC(CN1CCCCC1)c1ccccc1 (centres undefined) | inactive
O=C(Nc1ccc2oc(-c3ccc(O)c(Br)c3)nc2c1)c1cc2ccccc2o1 | inactive
CCCCn1c(SCc2ncc(-c3ccccc3)o2)nc2cc(S(N)(=O)=O)ccc21 | 9.2 µM (active)
COc1ccccc1Oc1ccc(N2CC(C(=O)OCC(=O)c3ccc(F)cc3)CC2=O)cc1 (centres undefined) | inactive
CCC(=O)N1CCCc2ccccc21 | inactive
COC(=O)c1ccc(CN2CCCC(C(=O)Nc3cccc(-n4cnnn4)c3)C2)cc1 (centres undefined) | 16.4 µM (active)
CC(=O)Nc1ccc(NC(=O)CCN2C(=O)C3CC=CCC3C2=O)cc1 (centres undefined) | inactive
CCN(C(=O)CSc1nnc(-c2ccncc2)o1)c1ccccc1 | inactive
CN(C)c1ccc(C2Nc3ccccc3C(=O)N2NS(=O)(=O)c2ccccc2)cc1 (centres undefined) | inactive
Cn1cc(S(=O)(=O)NC(c2ccccc2)c2ccccc2)c(=O)n(C)c1=O | inactive
CCCCCN1CC(O)=C(c2ccccc2)C1=N | inactive
Cc1cc([N+](=O)[O-])c(NC2CCCCC2)c([N+](=O)[O-])c1 | inactive
Cc1ccc(S(=O)(=O)CCC(=O)OCC(=O)N(C)C2CCS(=O)(=O)C2)cc1 (centres undefined) | inactive
COc1cccc(C(=O)Nc2c3c(nn2-c2cccc(C)c2C)CS(=O)(=O)C3)c1OC | 15.8 µM (active)
CCN(CC)C(=O)C1CCC(C)(C(=O)O)C1(C)C (centres undefined) | inactive
CCCOn1c(-n2nc(C)cc2C)nc2ccccc2c1=O | inactive
O=C(NC(=O)c1ccccc1)Nc1ccccc1O | inactive
O=C(Nc1ccccc1C(=O)O)c1cc(S(=O)(=O)N2CCCCC2)cs1 | inactive
O=C(c1cccc([N+](=O)[O-])c1)N1CCN(Cc2ccccc2)CC1 | inactive
